# From PubChem BioAssay (NCI)
# The panel holds about 79,000 compounds, 15% with a hit somewhere; the sample as a whole holds those more often. Unmarked numbers belong to inactive results. Activity calls are given as the source filed them. Cut-off read from the data, not from the text of the source: active = growth inhibition above about 70%; inactive = the rest.
# Assays:
# [1] = NCI Yeast Anticancer Drug Screen. Data for the rad52 strain (AID 147);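 note: 0% = growth of vehicle-treated control cultures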; details: S. cerevisiae rad52 mutant growth inhibition, stronger effect = higher value
# Procedure, shortened: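 Inhibition of yeast growth, referenced to vehicle controls, was the measured output for a strain with defective DNA damage repair.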
# [2] = NCI Yeast Anticancer Drug Screen. Data for the wt1 strain (AID 149);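 note: 0% = growth of vehicle-treated wt1 cultures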; details: S. cerevisiae wt1 strain (SPY 50644) growth inhibition, stronger effect = higher value
# Procedure, shortened: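 Compounds are added to wt1 yeast cultures. Growth is then measured. Inhibition is expressed relative to vehicle-treated controls.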
# [3] = NCI Yeast Anticancer Drug Screen. Data for the rad50EPP+ strain (AID 151);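 note: 0% = growth of vehicle-treated control cultures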; details: S. cerevisiae rad50 mutant strain, stronger effect = higher value
# Procedure, shortened: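 Genetically defined yeast (rad50EPP+, DNA damage repair alteration) is grown with compound, and inhibition of growth is expressed relative to vehicle-treated controls.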
# [4] = NCI Yeast Anticancer Drug Screen. Data for the mgt1 strain (AID 153); details: S. cerevisiae mgt1 mutant growth inhibition, stronger effect = higher value
# Procedure, shortened: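 In the mgt1 strain, test compounds were added and growth inhibition was determined relative to vehicle-treated controls.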
# [5] = NCI Yeast Anticancer Drug Screen. Data for the rad50 strain (AID 155);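 note: 0% = growth of vehicle-only cultures of the same strain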; details: S. cerevisiae rad50 strain growth inhibition, stronger effect = higher value
# Procedure, shortened: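 Inhibition values express reduced yeast growth in compound-treated cultures relative to vehicle-treated controls.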
# [6] = NCI Yeast Anticancer Drug Screen. Data for the mec2-1 strain (AID 157); details: S. cerevisiae mec2-1 strain, stronger effect = higher value
# Procedure, shortened: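 Each compound was tested on mec2-1 yeast, a strain altered in DNA damage repair or cell cycle control. Growth inhibition is reported relative to vehicle.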
# [7] = NCI Yeast Anticancer Drug Screen. Data for the rad14 strain (AID 159);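 note: 0% = growth of vehicle-treated control cultures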; details: S. cerevisiae rad14 strain growth inhibition, stronger effect = higher value
# Procedure, shortened: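 A mutant yeast strain defective in DNA damage repair is treated with compound; inhibition of its growth is scored against untreated, vehicle-exposed cultures.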
# [8] = NCI Yeast Anticancer Drug Screen. Data for the sgs1 mgt1 strain (AID 161);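 note: 0% = growth of cultures given vehicle only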; details: S. cerevisiae sgs1 mgt1 strain, stronger effect = higher value
# Procedure, shortened: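 Inhibition of yeast growth, normalised to vehicle-treated controls, is reported for a strain bearing genetic alterations in DNA damage repair.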
# [9] = NCI Yeast Anticancer Drug Screen. Data for the CLN2oe strain (AID 163);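 note: 0% = growth of vehicle-only control cultures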; details: S. cerevisiae CLN2oe strain, stronger effect = higher value
# Procedure, shortened: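 First, the altered yeast strain was treated with each compound; second, its growth was measured; finally, inhibition was derived by comparison with vehicle controls.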
# [10] = NCI Yeast Anticancer Drug Screen. Data for the cln2 rad14 strain (AID 165);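 note: 0% = growth equal to vehicle treated cultures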; details: S. cerevisiae cln2 rad14 strain, stronger effect = higher value
# Procedure, shortened: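 Test compounds were added to cln2 rad14 yeast cultures; inhibition of growth was then determined by comparison with vehicle treatment.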
# [11] = NCI Yeast Anticancer Drug Screen. Data for the bub3 strain (AID 167); details: S. cerevisiae bub3 mutant strain, stronger effect = higher value
# Procedure, shortened: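 Steps: expose the mutant yeast strain to compound; grow alongside vehicle-treated cultures; measure growth; express inhibition against the vehicle cultures.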
# [12] = NCI Yeast Anticancer Drug Screen. Data for the wt2 strain (AID 169);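 note: 0% = growth of vehicle-treated yeast cultures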; details: S. cerevisiae wt2 strain growth inhibition, stronger effect = higher value
# Procedure, shortened: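 The panel's yeast strains carry defined changes in DNA repair or cell cycle genes. Each strain is grown with compound, and growth loss is scored relative to vehicle.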
# [13] = NCI Yeast Anticancer Drug Screen. Data for the mlh1 strain (AID 171);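 note: 0% = growth of vehicle-treated control cultures of the same strain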; details: S. cerevisiae mlh1 strain growth inhibition, stronger effect = higher value
# Procedure, shortened: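 Inhibition values reflect reduced yeast growth in the presence of compound, referenced to vehicle controls, using a strain chosen for its alteration in DNA repair or cell cycle control.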
# [14] = NCI Yeast Anticancer Drug Screen. Data for the sgs1 strain (AID 173);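 note: 0% = growth of vehicle-only control cultures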; details: S. cerevisiae sgs1 mutant, stronger effect = higher value
# Procedure, shortened: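 Vehicle-treated cultures served as reference for growth inhibition of a yeast strain altered in DNA damage repair or cell cycle control after compound exposure.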
# [15] = NCI Yeast Anticancer Drug Screen. Data for the mlh1 rad18 strain (AID 175); details: S. cerevisiae mlh1 rad18 strain growth inhibition, stronger effect = higher value
# Procedure, shortened: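 Inhibition values reflect reduced growth of mutant yeast versus vehicle-treated controls following compound exposure; the mutations affect DNA damage repair.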
# [16] = NCI Yeast Anticancer Drug Screen. Data for the rad18 strain (AID 177); details: S. cerevisiae rad18 mutant growth inhibition, stronger effect = higher value
# Procedure, shortened: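 Steps: expose repair-mutant yeast to compound; measure growth; express as inhibition relative to vehicle control.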
# [17] = at 5.0 µM (retest, dose inferred, filed as 0.5)
# [18] = at 50.0 µM (retest, dose inferred, filed as 5.0)
compound,measurement,setting,value
CCC(/C=C/c1ccccc1)=N\Nc1ccc(Cl)c(Cl)c1,growth inhibition,[1]; at 1.2 µM,7%
same,growth inhibition,[1]; at 3.7 µM,11%
same,growth inhibition,[1]; at 11.0 µM,17%
same,growth inhibition,[1]; at 33.0 µM,87% (active)
same,growth inhibition,[1]; at 100.0 µM,92% (active)
same,growth inhibition,[2]; at 1.2 µM,0%
same,growth inhibition,[2]; at 3.7 µM,-3%
same,growth inhibition,[2]; at 11.0 µM,-4%
same,growth inhibition,[2]; at 33.0 µM,24%
same,growth inhibition,[2]; at 100.0 µM,93% (active)
same,growth inhibition,[3]; at 1.2 µM,9%
same,growth inhibition,[3]; at 3.7 µM,20%
same,growth inhibition,[3]; at 11.0 µM,28%
same,growth inhibition,[3]; at 33.0 µM,29%
same,growth inhibition,[3]; at 100.0 µM,29%
same,growth inhibition,[4]; at 1.2 µM,-3%
same,growth inhibition,[4]; at 3.7 µM,4%
same,growth inhibition,[4]; at 11.0 µM,-4%
same,growth inhibition,[4]; at 33.0 µM,-3%
same,growth inhibition,[4]; at 100.0 µM,95% (active)
same,growth inhibition,[5]; at 1.2 µM,26%
same,growth inhibition,[5]; at 3.7 µM,36%
same,growth inhibition,[5]; [17],7%
same,growth inhibition,[5]; at 11.0 µM,22%
same,growth inhibition,[5]; at 33.0 µM,89% (active)
same,growth inhibition,[5]; [18],89% (active)
same,growth inhibition,[5]; at 50.0 µM,95.5% (active)
same,growth inhibition,[5]; at 100.0 µM,91% (active)
same,growth inhibition,[6]; at 1.2 µM,-2%
same,growth inhibition,[6]; at 3.7 µM,-1%
same,growth inhibition,[6]; [17],-1%
same,growth inhibition,[6]; at 11.0 µM,-5%
same,growth inhibition,[6]; at 33.0 µM,22%
same,growth inhibition,[6]; [18],81% (active)
same,growth inhibition,[6]; at 50.0 µM,72.5% (active)
same,growth inhibition,[6]; at 100.0 µM,92% (active)
same,growth inhibition,[7]; at 1.2 µM,2%
same,growth inhibition,[7]; at 3.7 µM,0%
same,growth inhibition,[7]; at 11.0 µM,-6%
same,growth inhibition,[7]; at 33.0 µM,10%
same,growth inhibition,[7]; at 100.0 µM,94% (active)
same,growth inhibition,[8]; [17],3%
same,growth inhibition,[8]; [18],74% (active)
same,growth inhibition,[8]; at 50.0 µM,82.5% (active)
same,growth inhibition,[9]; at 1.2 µM,-2%
same,growth inhibition,[9]; at 3.7 µM,-8%
same,growth inhibition,[9]; at 11.0 µM,-9%
same,growth inhibition,[9]; at 33.0 µM,36%
same,growth inhibition,[9]; at 100.0 µM,89% (active)
same,growth inhibition,[10]; [17],1%
same,growth inhibition,[10]; [18],71% (active)
same,growth inhibition,[10]; at 50.0 µM,85.7% (active)
same,growth inhibition,[11]; at 1.2 µM,-2%
same,growth inhibition,[11]; at 3.7 µM,2%
same,growth inhibition,[11]; [17],2%
same,growth inhibition,[11]; at 11.0 µM,14%
same,growth inhibition,[11]; at 33.0 µM,85% (active)
same,growth inhibition,[11]; [18],93% (active)
same,growth inhibition,[11]; at 50.0 µM,94.3% (active)
same,growth inhibition,[11]; at 100.0 µM,91% (active)
same,growth inhibition,[12]; at 1.2 µM,-2%
same,growth inhibition,[12]; at 3.7 µM,-5%
same,growth inhibition,[12]; at 11.0 µM,7%
same,growth inhibition,[12]; at 33.0 µM,22%
same,growth inhibition,[12]; at 100.0 µM,95% (active)
same,growth inhibition,[13]; at 1.2 µM,-4%
same,growth inhibition,[13]; at 3.7 µM,-2%
same,growth inhibition,[13]; at 11.0 µM,0%
same,growth inhibition,[13]; at 33.0 µM,39%
same,growth inhibition,[13]; at 100.0 µM,94% (active)
same,growth inhibition,[14]; at 1.2 µM,-3%
same,growth inhibition,[14]; at 3.7 µM,-17%
same,growth inhibition,[14]; at 11.0 µM,17%
same,growth inhibition,[14]; at 33.0 µM,67%
same,growth inhibition,[14]; at 100.0 µM,95% (active)
same,growth inhibition,[15]; [17],9%
same,growth inhibition,[15]; [18],93% (active)
same,growth inhibition,[15]; at 50.0 µM,91.3% (active)
same,growth inhibition,[16]; at 1.2 µM,6%
same,growth inhibition,[16]; at 3.7 µM,16%
same,growth inhibition,[16]; at 11.0 µM,8%
same,growth inhibition,[16]; at 33.0 µM,43%
same,growth inhibition,[16]; at 100.0 µM,95% (active)
O=C1Nc2ccc(Br)cc2C1=Nc1ccc(Cl)cc1,growth inhibition,[1]; at 1.2 µM,-20%
same,growth inhibition,[1]; at 3.7 µM,-12%
same,growth inhibition,[1]; at 11.0 µM,9%
same,growth inhibition,[1]; at 33.0 µM,42%
same,growth inhibition,[1]; at 100.0 µM,64%
same,growth inhibition,[2]; at 1.2 µM,-8%
same,growth inhibition,[2]; at 3.7 µM,-15%
same,growth inhibition,[2]; at 11.0 µM,14%
same,growth inhibition,[2]; at 33.0 µM,42%
same,growth inhibition,[2]; at 100.0 µM,71% (active)
same,growth inhibition,[3]; at 1.2 µM,-45%
same,growth inhibition,[3]; at 3.7 µM,-10%
same,growth inhibition,[3]; at 11.0 µM,-8%
same,growth inhibition,[3]; at 33.0 µM,8%
same,growth inhibition,[3]; at 100.0 µM,41%
same,growth inhibition,[4]; at 1.2 µM,-52%
same,growth inhibition,[4]; at 3.7 µM,-55%
same,growth inhibition,[4]; at 11.0 µM,-21%
same,growth inhibition,[4]; at 33.0 µM,20%
same,growth inhibition,[4]; at 100.0 µM,50%
same,growth inhibition,[5]; at 1.2 µM,-29%
same,growth inhibition,[5]; at 3.7 µM,-20%
same,growth inhibition,[5]; [17],70% (active)
same,growth inhibition,[5]; at 11.0 µM,12%
same,growth inhibition,[5]; at 33.0 µM,42%
same,growth inhibition,[5]; [18],100% (active)
same,growth inhibition,[5]; at 50.0 µM,57.4%
same,growth inhibition,[5]; at 100.0 µM,64%
same,growth inhibition,[6]; at 1.2 µM,-68%
same,growth inhibition,[6]; at 3.7 µM,-75%
same,growth inhibition,[6]; [17],77% (active)
same,growth inhibition,[6]; at 11.0 µM,-64%
same,growth inhibition,[6]; at 33.0 µM,-1%
same,growth inhibition,[6]; [18],100% (active)
same,growth inhibition,[6]; at 50.0 µM,54.5%
same,growth inhibition,[6]; at 100.0 µM,57%
same,growth inhibition,[7]; at 1.2 µM,-52%
same,growth inhibition,[7]; at 3.7 µM,-62%
same,growth inhibition,[7]; at 11.0 µM,-46%
same,growth inhibition,[7]; at 33.0 µM,-8%
same,growth inhibition,[7]; at 100.0 µM,34%
same,growth inhibition,[8]; [17],8%
same,growth inhibition,[8]; [18],71% (active)
same,growth inhibition,[8]; at 50.0 µM,53.4%
same,growth inhibition,[9]; at 1.2 µM,2%
same,growth inhibition,[9]; at 3.7 µM,1%
same,growth inhibition,[9]; at 11.0 µM,20%
same,growth inhibition,[9]; at 33.0 µM,24%
same,growth inhibition,[9]; at 100.0 µM,52%
same,growth inhibition,[10]; [17],36%
same,growth inhibition,[10]; [18],54%
same,growth inhibition,[10]; at 50.0 µM,34%
same,growth inhibition,[11]; at 1.2 µM,-38%
same,growth inhibition,[11]; at 3.7 µM,-26%
same,growth inhibition,[11]; [17],28%
same,growth inhibition,[11]; at 11.0 µM,-11%
same,growth inhibition,[11]; at 33.0 µM,29%
same,growth inhibition,[11]; [18],86% (active)
same,growth inhibition,[11]; at 50.0 µM,83.4% (active)
same,growth inhibition,[11]; at 100.0 µM,81% (active)
same,growth inhibition,[12]; at 1.2 µM,-20%
same,growth inhibition,[12]; at 3.7 µM,-12%
same,growth inhibition,[12]; at 11.0 µM,-10%
same,growth inhibition,[12]; at 33.0 µM,14%
same,growth inhibition,[12]; at 100.0 µM,47%
same,growth inhibition,[13]; at 1.2 µM,-16%
same,growth inhibition,[13]; at 3.7 µM,-24%
same,growth inhibition,[13]; at 11.0 µM,-3%
same,growth inhibition,[13]; at 33.0 µM,8%
same,growth inhibition,[13]; at 100.0 µM,46%
same,growth inhibition,[14]; at 1.2 µM,-25%
same,growth inhibition,[14]; at 3.7 µM,-27%
same,growth inhibition,[14]; at 11.0 µM,3%
same,growth inhibition,[14]; at 33.0 µM,33%
same,growth inhibition,[14]; at 100.0 µM,54%
same,growth inhibition,[15]; [17],67%
same,growth inhibition,[15]; [18],100% (active)
same,growth inhibition,[15]; at 50.0 µM,58.5%
same,growth inhibition,[16]; at 1.2 µM,-24%
same,growth inhibition,[16]; at 3.7 µM,-13%
same,growth inhibition,[16]; at 11.0 µM,2%
same,growth inhibition,[16]; at 33.0 µM,32%
same,growth inhibition,[16]; at 100.0 µM,60%
